Assay outcomes from PubChem BioAssay.
KCNQ2 enhance – potentiators of rat KCNQ2 potassium channel; Potassium voltage-gated channel subfamily KQT member 2 (Rattus norvegicus), O88943; CHO-K1 KCNQ2, FluxOR thallium flux fluorescence; hits give high values; B-score at 10 µM; actives 0.54% (n = 310,000); AID 2239, 2010;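 active means fluorescence ratio B-score at least 3 SD of library B-scores, with initial fluorescence B-score within 3 of them, cut at about 5.3 in these data; same plate scores as AID 2156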;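 further: B-score of peak minus minimum over baseline fluorescence ratio after K+ and Tl+ stimulus; positive B-score means potentiation of KCNQ2 with more thallium influx and brighter signal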
KCNQ2 block – rat KCNQ2 potassium channel inhibitors, primary screen, cell-based, CHO-K1, FluxOR thallium flux, B-score; 20 min; hits give low values; AID 2156, 2009; B-score at 10 µM; Potassium voltage-gated channel subfamily KQT member 2 (Rattus norvegicus), O88943; actives 1.1% (n = 310,000);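 active means fluorescence ratio B-score at most minus 3 library SDs, with starting brightness B-score within 2 library SDs, cut at about -5.5 in these data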
Kir21 conf inh – mouse Kir2.1 channel blockers, retest, confirmation, cell-based, FluxOR thallium flux, duplicate. actives 41% (n = 2,300). shares compounds with KCNQ2 enhance. Tl flux remaining, % of negative control (hits give low values), % at 10 µM. Kir2.1-expressing cells, FluxOR thallium flux fluorescence; hits give low values;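 active means Primary-screen hit whose thallium flux fell at least 3 control SD below untreated wells in both duplicates, with normal baseline fluorescence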;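 further: 0% = blank wells without stimulus and 100% = stimulated no-compound controls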
HEK293 ctr – counter-screen for Kir2.1 inhibitors: effect in parental HEK293 cells. FluxOR signal as % of negative control (100 = no effect), % at 10 µM. FluxOR thallium flux fluorescence; 0% = unstimulated blank wells. shares compounds with KCNQ2 enhance. actives 19% (n = 2,300);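 active means dye signal at least 3 control SD above or below untreated wells in both duplicates, raw fluorescence within 3, either direction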;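 further: percent is based on the flux ratio of peak minus minimum fluorescence over baseline F0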
CHO-K1 Tl ctr – nonspecific thallium flux increase in parental CHO-K1, confirmation, counter-screen for KCNQ2 potentiator project, cell-based, FluxOR thallium flux, duplicate; shares compounds with KCNQ2 enhance; parental CHO-K1 cells, FluxOR thallium flux fluorescence; zero = vehicle mean+3SD, 100% = vehicle-minus-blank window; activity increase over 3SD of controls, % at 10 µM; actives 43% (n = 1,200); AID 2282, 2010;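 active means signal rise of at least 3 SD above the untreated control mean, in both duplicate wells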;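 further: counter screen of KCNQ2 potentiator hits so any rise reflects channel-independent effects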
KCNQ1 pot spec – human KCNQ1 channel potentiation off-target, confirmation, selectivity assay for KCNQ2 potentiator project, cell-based, CHO, FluxOR thallium flux; shares compounds with KCNQ2 enhance; actives 28% (n = 1,200); activation over 3SD threshold, % at 10 µM; CHO KCNQ1 stable, FluxOR thallium flux fluorescence; beyond 3SD, as % of vehicle-control signal; AID 2283, 2010;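 active means fluorescence ratio rise of at least 3 SD of vehicle wells above their mean, in both replicate wells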;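 further: 0% = vehicle mean plus 3 SD and 100% = vehicle minus unstimulated blank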
KCNQ2 pot confirm – rat KCNQ2 channel potentiators, confirmation, cell-based, CHO, FluxOR thallium flux, duplicate; CHO-KCNQ2 cells, FluxOR thallium flux fluorescence; actives 68% (n = 1,200); potentiation, less the hit threshold, % at 10 µM; shares compounds with KCNQ2 enhance;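 active means fluorescence ratio rising 3 SD or more over the vehicle control mean in both replicates, plus primary screen hit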;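 further: peak minus minimum thallium fluorescence divided by baseline after K/Tl stimulus; 0% = vehicle mean plus 3 SD and 100% = vehicle minus unstimulated blank difference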
Kir2-1 sel – mouse Kir2.1 channel activation off-target, confirmation, selectivity assay for KCNQ2 potentiator project, cell-based, HEK293, FluxOR thallium flux; activity over 3SD threshold, % at 10 µM; actives 2% (n = 1,200); shares compounds with KCNQ2 enhance; AID 2345, 2010; HEK293 Kir2.1, FluxOR thallium flux fluorescence;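 active means fluorescence ratio rise of at least 3 SD above the vehicle-control mean, seen in both replicates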;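 further: 0% = vehicle mean plus 3 SD and 100% = vehicle minus no-stimulus blank window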
KCNQ2 W236L pot – potentiators of retigabine-insensitive KCNQ2 W236L, mechanism study for KCNQ2 potentiator project, cell-based, rat KCNQ2 W236L, CHO, automated patch clamp | shares compounds with KCNQ2 enhance | automated patch clamp current | current increase over 3SD of negative controls (%), hits give high values, % at 25 µM | actives 10% (n = 940);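 active means current increase at least 3 SD of the untreated controls above them in both duplicate recordings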
Target sequence (O88943 whole entry W236L, looked up): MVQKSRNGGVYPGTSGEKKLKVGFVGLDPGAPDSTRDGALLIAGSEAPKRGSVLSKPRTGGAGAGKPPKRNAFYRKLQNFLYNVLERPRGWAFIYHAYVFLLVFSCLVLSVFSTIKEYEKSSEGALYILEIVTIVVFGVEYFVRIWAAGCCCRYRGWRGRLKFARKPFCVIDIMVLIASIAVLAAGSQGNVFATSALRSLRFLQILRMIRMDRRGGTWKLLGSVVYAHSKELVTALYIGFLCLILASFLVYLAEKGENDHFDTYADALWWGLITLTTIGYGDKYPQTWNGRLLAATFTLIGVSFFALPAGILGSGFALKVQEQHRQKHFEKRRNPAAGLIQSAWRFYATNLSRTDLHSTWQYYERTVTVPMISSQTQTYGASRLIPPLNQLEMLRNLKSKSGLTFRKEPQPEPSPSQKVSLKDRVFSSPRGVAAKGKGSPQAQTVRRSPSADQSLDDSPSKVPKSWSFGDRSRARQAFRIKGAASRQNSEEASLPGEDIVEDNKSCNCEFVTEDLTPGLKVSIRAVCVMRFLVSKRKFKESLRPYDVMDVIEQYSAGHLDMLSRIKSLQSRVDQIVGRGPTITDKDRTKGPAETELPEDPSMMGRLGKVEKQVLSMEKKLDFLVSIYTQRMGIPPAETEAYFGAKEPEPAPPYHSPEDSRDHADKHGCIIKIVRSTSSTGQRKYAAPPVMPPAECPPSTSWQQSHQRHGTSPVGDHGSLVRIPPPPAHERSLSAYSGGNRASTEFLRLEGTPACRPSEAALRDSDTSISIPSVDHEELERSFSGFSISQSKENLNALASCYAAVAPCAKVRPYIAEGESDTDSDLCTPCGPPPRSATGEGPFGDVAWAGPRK
Starred values were filed as active, the others as inactive; i = inactive; . = no result given. A selection: hits, their analogues and other compounds. The true share with any hit is near 1.6%.

SMILES | KCNQ2 enhance | KCNQ2 block | Kir21 conf inh | HEK293 ctr | others
CCOC(=O)c1[nH]c2ccc(Br)cc2c1NC(=O)CCN1CCCC(C)(C)C1 | 1.66 | i | . | .
CCOc1nc(C)cc(C)c1S(=O)(=O)c1cccc(Cl)c1 | . | i | 61.0%* | i
COC(=O)c1ccc(Nc2c([N+](=O)[O-])c(=O)oc3ccccc23)cc1 | 1.65 | i | . | .
O=c1ccsn1Cc1ccccc1 | 5.65* | i | . | . | CHO-K1 Tl ctr=-17.8;KCNQ1 pot spec=-17.2;KCNQ2 pot confirm=-4.3;Kir2-1 sel=-63.2
O=C(COC(=O)CCc1nc2ccccc2s1)NC(=O)NCc1ccco1 | . | i | . | .
CC1(C)CC2CC(C)(CN2C(=O)NC(=O)c2ccccc2)C1 (centres undefined) | . | i | . | .
Oc1cccc(Nc2nc(NCC3CCCO3)c3ccccc3n2)c1 (centres undefined) | . | i | . | .
COc1cc(-c2cc(C(=O)Nc3nc4ccccc4s3)c3ccccc3n2)cc(OC)c1OC | . | i | . | .
COc1ccc(CC(=O)Nc2ccccc2N2CCCCC2)cc1OC | . | i | i | 77.5%*
COc1ccc(-n2nc(C(=O)NCC(=O)NCc3cccc(F)c3)c3ccccc3c2=O)cc1Cl | . | i | . | .
O=C(N/N=C/c1cccc(Oc2ccccc2)c1)c1cccc(O)c1 | . | i | 74.0%* | i
CCn1c(COc2ccc(OC)cc2)nc2ccccc21 | . | i | . | .
CC1=C(C(=O)OC(C)C)C(c2cccs2)NC(=S)N1 (centres undefined) | . | i | . | .
CN(C)S(=O)(=O)c1cccc(NC(=S)Nc2cc(Cl)cc(Cl)c2)c1 | 1.04 | i | . | .
C[C@@H](C(=O)NCCc1ccccc1F)N1C(=O)N2CCc3c([nH]c4ccccc34)[C@@]2(C)C1=O | . | i | . | .
CCOc1ccc(CN(C)CC(O)COC(c2ccc(OC)cc2)c2ccc(OC)cc2)cc1 (centres undefined) | . | i | 58.5%* | i
CC1CCCC(NC(=O)Cc2ccc(Br)cc2)C1C (centres undefined) | 5.55* | i | i | i | CHO-K1 Tl ctr=49.4*;KCNQ1 pot spec=1.4*;KCNQ2 pot confirm=3.0*;Kir2-1 sel=-12.4;KCNQ2 W236L pot=i
CC(C)n1c(CN2CCN(C(=O)c3ccco3)CC2)nc2c1c(=O)n(C)c(=O)n2C | 0.82 | i | . | .
C(#CCN1CCCC1)CC(c1ccccc1)c1ccccc1 | . | i | 40.5%* | i
CCn1c(CNc2ccc(Cl)cc2)nnc1SCc1ccccc1 | . | i | 63.0%* | i
CCOc1ccc(NC(=O)c2ccccc2C(=O)c2ccccc2)cc1OCC | . | i | . | .
COCCOC(=O)c1c(C)oc2ccc(O)c(CN3CCC(C)CC3)c12 | 0.11 | i | . | .
CN(CC(=O)Nc1ccc(Cl)c(C(F)(F)F)c1)C(=O)c1cn2ccccc2n1 | 0.95 | i | . | .
Cc1ccccc1C(=O)Nc1ccccc1NC(=O)c1ccccc1Br | . | i | . | .
